Shown are actives, neighbours in structure and some others; about 5% of the full set was active somewhere.
EBI2 block: antagonists of human EBI2 receptor | P32249 | EBI2 beta-arrestin recruitment, luminescence, 7a,25-OHC stimulated | inhibition, % at 5 µM | 0.81% of 360,000 active | AID 651636; in the data active means inhibition above about 38%;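 further: enzyme fragment complementation signal reports receptor beta-arrestin coupling in cells; 0% = agonist plus DMSO wells and 100% = wells without agonist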
SENP7 block: inhibitors of human SENP7 protease; Q9BQF6; recombinant SENP7, Z-RLRGG-aminoluciferin luminescence, 40 min; inhibition, % at 5 µM; 1.5% of 330,000 active;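 active means inhibition above about 50% at the single test dose, limit read from the data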;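 further: plate controls were DMSO with enzyme for no effect and no enzyme buffer wells for full effect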
Target sequence (Q9BQF6 706-1050 limits assumed): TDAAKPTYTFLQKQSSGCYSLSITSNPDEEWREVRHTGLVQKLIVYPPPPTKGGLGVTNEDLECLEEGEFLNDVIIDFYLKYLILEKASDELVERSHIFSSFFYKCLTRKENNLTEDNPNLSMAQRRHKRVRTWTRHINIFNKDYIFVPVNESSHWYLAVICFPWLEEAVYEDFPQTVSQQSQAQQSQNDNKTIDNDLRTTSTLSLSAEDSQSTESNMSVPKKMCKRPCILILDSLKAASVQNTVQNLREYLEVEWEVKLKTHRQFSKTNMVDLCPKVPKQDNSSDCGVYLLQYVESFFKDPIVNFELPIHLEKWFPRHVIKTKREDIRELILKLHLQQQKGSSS
SENP6 inh: inhibitors of human SENP6 protease. Q9GZR1. Recombinant SENP6 catalytic domain, aminoluciferin luminescence. inhibition, % at 10 µM. 1.8% of 330,000 active. AID 2599;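 active means inhibition above about 50% at the single tested dose, limit read from the data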;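 further: plate controls were DMSO wells with enzyme for no effect and DMSO wells lacking enzyme for full effect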
AHR activator: human AHR activation | AHR-responsive luciferase reporter cells, luminescence | P35869 | 2.5% of 320,000 active | activation, % at 5 µM; in the data active means activation above about 47%;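 further: 0% = vehicle wells and 100% = reference agonist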
SENP8 block-1: inhibitors of human SENP8 protease | inhibition, % at 10 µM | purified SENP8, Z-RLRGG-aminoluciferin cleavage, luminescence | Q96LD8 | AID 2540 | 1.2% of 330,000 active; in the data active means inhibition above about 50%
SENP8 block-2: blocks human SENP8 cleavage of Nedd8 substrate; recombinant SENP8, Nedd8 substrate fluorescence; Q96LD8; 0.64% of 360,000 active; inhibition, % at 20 µM; in the data active means inhibition mostly above about 40%, no sharp cut-off; inactive means mostly below about 27%
SENP8 conf: human SENP8 inhibition, confirmed; 40% of 6,200 active; shares compounds with SENP7 block; inhibition, % at 12.5 µM; Recombinant SENP8, Z-RLRGG-aminoluciferin luminescence, 60 min;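 active means mean inhibition across replicates above about 50%, limit read from the data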
SENP6 confirm: human SENP6 inhibition, confirmed; 58% of 6,200 active; recombinant SENP6, Z-RLRGG-aminoluciferin luminescence; inhibition, % at 12.5 µM; AID 488915; shares compounds with SENP7 block
SENP7 conf: confirmation of human SENP7 protease inhibitors; shares compounds with SENP7 block; recombinant SENP7, Z-RLRGG-aminoluciferin luminescence, 40 min; inhibition, % at 12.5 µM; 69% of 6,200 active; AID 488917
Casp3 SENP sel: caspase-3 inhibition (SENP selectivity assay); inhibition, % at 12.5 µM; purified caspase-3, Z-DEVD-aminoluciferin luminescence, 60 min; 60% of 6,200 active; shares compounds with SENP7 block;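 active means mean inhibition above about 50%, limit read from the data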;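 further: plate controls were enzyme with DMSO for no effect and wells without caspase-3 for full effect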
Target sequence (P42574 28-227 limits assumed): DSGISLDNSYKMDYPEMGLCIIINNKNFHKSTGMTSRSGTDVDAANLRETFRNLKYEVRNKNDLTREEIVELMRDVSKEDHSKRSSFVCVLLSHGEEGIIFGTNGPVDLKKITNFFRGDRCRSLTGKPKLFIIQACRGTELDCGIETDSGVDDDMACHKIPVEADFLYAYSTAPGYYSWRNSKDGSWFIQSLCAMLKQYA
Luc interf: luminescence interference (SENP counter-screen); Pre-incubated SENP8/Z-RLRGG-aminoluciferin, luciferase luminescence interference; 39% of 6,200 active; shares compounds with SENP7 block; inhibition, % at 12.5 µM;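 active means mean inhibition above about 50% when retested at one dose, limit read from the data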;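 further: plate controls were DMSO wells with completed reaction for no effect and substrate without enzyme for full effect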
Starred values were filed as active, the others as inactive; i = inactive; · = not tested or not shown.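 How the source made its calls, unless noted: active means mean inhibition above about 50% in the one-dose retest (limit read from the data); inactive means the rest.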

SMILES	EBI2 block	SENP7 block	SENP6 inh	AHR activator	SENP8 block-1	SENP8 block-2	SENP8 conf	SENP6 confirm	SENP7 conf	Casp3 SENP sel	Luc interf
O=C(Nc1ccc(F)cc1)C(c1cc2ccccc2o1)N1CCN(c2cccc(C(F)(F)F)n2)CC1 (configuration not stated)	19	·	·	·	·	-15	·	·	·	·	·
CC1=C(C)C(=O)N(c2ccccn2)C1=O	4	-9	-29	11	-15	10	·	·	·	·	·
CC1(C(=O)NS(=O)(=O)C2CC2)CCN(C(=O)c2ccccc2C(F)(F)F)C1 (configuration not stated)	1	·	·	·	·	-1	·	·	·	·	·
Cc1cccc(C)c1OCC(=O)Nc1cccc(C(=O)O)c1	-2	53*	69*	2	43	12	65*	64*	88*	31	74*
CCN(CC)C(=O)C(c1ccccc1)S(=O)(=O)N1CCOCC1 (configuration not stated)	-4	·	·	·	·	13	·	·	·	·	·
COc1ccc(/C=C2\SC(=S)N(CCCC(=O)N3CCOCC3)C2=O)cc1	8	72*	82*	-14	69*	16	83*	76*	91*	63*	60*
O=[N+]([O-])c1cccc(-c2nnc(-c3ccc4c(c3)OCO4)o2)c1	11	65*	47	0	26	-24	15	12	33	45	5
N#CCN1CCC(c2cc(-c3ccco3)n[nH]2)CC1	·	10	35	5	2	·	·	·	·	·	·
CC1(C(=O)Nc2ccc(Cl)cc2)Cc2c(-c3ccc4c(c3)OCO4)ccnc2O1 (configuration not stated)	0	·	·	·	·	-66	·	·	·	·	·
CC(=O)c1cccc(NC(=O)COC(=O)c2cccs2)c1	0	5	8	-3	3	7	·	·	·	·	·
COc1ccc(C(C(=O)Nc2ccc3c(c2)OCCO3)n2c(=O)c(-c3ccco3)nc3ccccc32)cc1 (configuration not stated)	-2	·	·	·	·	-274	·	·	·	·	·
CCCC[C@@H]1CNCCN1CCCc1cc(OC)c(OC)c(OC)c1	2	-5	-2	0	6	9	·	·	·	·	·
O=C(Nc1ccc(Cl)c(Cl)c1)Nc1ccccc1O	7	97*	-3	27	98*	5	98*	100*	104*	90*	98*
Cc1ccc(Nc2nc3ccccc3o2)cc1F	-13	87*	88*	24	78*	16	57*	81*	98*	75*	48
COc1ccc(-c2cc(C(F)(F)F)c(C#N)c(SCC(=O)O)n2)cc1	-4	-5	-16	26	-20	-445	·	·	·	·	·
Cc1ccc(CCN2CC(C(=O)NCc3ccc4c(c3)OCO4)CC2=O)cc1 (configuration not stated)	1	0	67*	1	2	22	10	4	2	2	5
CCc1ccc(NC2=CC(=O)C(=O)c3ccccc32)cc1	-12	55*	26	·	70*	i	9	23	12	4	5
COc1ccc(CNC(=O)/C=C/[C@H]2O[C@@H](n3cc(C)c(=O)[nH]c3=O)C[C@@H]2O)cc1	-3	·	·	·	·	30	·	·	·	·	·
c1ccc(OCc2nc3ccccc3s2)cc1	10	95*	93*	16	88*	17	85*	96*	101*	91*	84*
O=C(NCCO)C(=O)NCC1OCCCN1S(=O)(=O)c1ccc2c(c1)OCCO2 (configuration not stated)	1	3	-6	3	-2	5	·	·	·	·	·
CC(=O)Nc1ccc(-c2csc(NCCc3ccccc3)n2)cc1	-3	13	-8	20	-4	12	·	·	·	·	·
O=C(O)CCN1C(=O)/C(=C\c2cccc(Oc3ccccc3)c2)SC1=S	3	62*	97*	-2	96*	25	2	101*	104*	32	90*
CC(=O)Nc1ccc(C(=O)OCc2ccccc2Br)cc1	7	5	-8	-1	-13	13	·	·	·	·	·
CCc1c(C)sc(NC(=O)C2CCCCC2C(=O)O)c1C(N)=O (configuration not stated)	-2	-2	-1	2	12	-6	·	·	·	·	·
CCOC(=O)c1ccc(NC(=O)c2ccccc2C)cc1	0	65*	70*	21	58*	6	69*	59*	87*	54*	55*
SMILES	EBI2 block	SENP7 block	SENP6 inh	AHR activator	SENP8 block-1	SENP8 block-2	SENP8 conf	SENP6 confirm	SENP7 conf	Casp3 SENP sel	Luc interf
NC(=O)c1ccccc1NC(=O)/C=C/c1c(Cl)cccc1Cl	13	45	53*	8	-7	3	-14	-8	86*	42	4
O=C(Nc1ccsc1C(=O)O)c1cccc(Oc2ccccc2)c1	7	28	93*	6	91*	15	95*	96*	99*	79*	95*
CCOC(=O)c1c(C)[nH]c(C(=O)OCC(=O)Nc2ccc(Cl)cn2)c1C	7	2	-1	5	10	-17	·	·	·	·	·
Cc1ccc(-c2nc(-c3ccccn3)no2)cc1	-21	99*	99*	-14	98*	27	4	101*	103*	100*	99*
CCCCc1nc2ccccc2c(NC(=O)CN2CCCC2)c1CCC	-4	4	7	2	6	-1	·	·	·	·	·
CCC(=O)Nc1nc(C)c(-c2csc(Nc3ccccn3)n2)s1	0	44	23	24	59*	-214	52*	69*	86*	30	58*
Clc1ccc2oc(-c3ccccc3)nc2c1	9	83*	-43	7	63*	8	10	55*	91*	26	2
O=C(c1ccc(Cl)cc1)c1coc2ccc(O)cc12	-11	77*	86*	-3	78*	13	7	88*	99*	73*	2
C[n+]1cnc(-c2ccccc2)cc1-c1ccccc1	7	-3	-2	2	-6	-30	·	·	·	·	·
Cc1nnsc1C(=O)N/N=C/c1ccc(OC(F)(F)F)cc1	3	55*	-21	11	4	-9	16	17	28	24	11
COc1ccc(C(=O)Nc2ccc3ncccc3c2)cc1	-4	87*	81*	-8	79*	0	3	86*	98*	89*	30
COc1cccc(/C=N/Nc2snc(SC)c2C#N)c1O	-25	96*	99*	39	96*	-255	95*	98*	100*	94*	79*

Bioassay records as filed in PubChem BioAssay.
